Results reported in PubChem BioAssay AID504766 (The Scripps Research Institute Molecular Screening Center, 2011).
Hit rate of the full screen: of about 340,000 compounds, about 3,400 (1%) were called active. Many of the other results were omitted from the sample, so actives are more common in it than they were. Unmarked numbers belong to inactive results.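 How the source made its calls: active means inhibition above the mean over all tested compounds plus 3 SD (cut at about 4.2% in these data); inactive means the rest.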

The molecules below were run against Nuclear receptor subfamily 0 group B member 1 (Homo sapiens) (UniProt P51843) (assay: relief of DAX1 transcriptional repression – cell-based, HEK293, Gal4-DAX1, luciferase luminescence, primary screen (AID 504766;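 further: 0% = DAX1-transfected cells with DMSO and 100% = empty-vector control cells with DMSO; inhibition shows as a rise in luminescence from relieved DAX1 repression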)). Conditions: HEK293 Gal4-DAX1 luciferase reporter, at 6.75 µM, active compounds read high.
Sequence of Nuclear receptor subfamily 0 group B member 1 (Homo sapiens) (P51843 207-470 limits assumed): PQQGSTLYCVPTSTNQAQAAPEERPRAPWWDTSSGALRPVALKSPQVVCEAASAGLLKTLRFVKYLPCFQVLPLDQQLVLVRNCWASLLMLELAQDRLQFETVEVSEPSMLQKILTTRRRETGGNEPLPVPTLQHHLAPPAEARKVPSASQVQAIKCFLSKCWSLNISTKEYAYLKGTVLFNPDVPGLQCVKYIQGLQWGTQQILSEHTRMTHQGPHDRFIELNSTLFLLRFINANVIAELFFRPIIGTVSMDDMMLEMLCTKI
With `Cc1noc(C)c1NC(=O)N(C)C[C@@H]1Oc2cc(Br)ccc2S(=O)(=O)N([C@@H](C)CO)C[C@H]1C` the inhibition was 0.32%. In the case of `c1cc(-n2cnnn2)ccc1NC1=NCCC1`, the inhibition is reported as 5.97% (active). In the case of `CCC(C)(C)NC(=O)C(c1ccc(O)cc1)N(C(=O)Cn1nnc2ccccc21)c1ccc(NC(C)=O)cc1` (stereo unspecified), the inhibition is reported as 0.14%. With `COc1cccc(OC)c1C(=O)NC(=S)Nc1ccc(N2CCOCC2)c(Cl)c1` the inhibition was 0.83%. `O=C(OCc1cn([C@H]2C[C@H](c3ccccc3)N(C(=O)c3cccs3)C[C@@H]2O)nn1)c1ccccc1` showed an inhibition of -0.83%. Molecule `Cc1ccc(-c2ccc(CN3C(C(C)C)C(=O)N(Cc4cn(CCC5OCCCO5)nn4)CCS3(=O)=O)cc2)cc1` (stereo unspecified) has an inhibition of -0.79%. `CCc1c(N=O)c(-c2ccccc2)n(O)[n+]1[O-]` gave an inhibition of 0.23%. For `O=C(O)c1ccc(S(=O)(=O)N2CCOCC2)o1`, the inhibition was 6.4% (active). For `CCOC(=O)C(C(=O)c1ccccc1)C(c1ccccc1)c1nccc2ccccc12` (stereo unspecified), the inhibition was -0.83%. For `C[C@H]1NS(=O)(=O)c2cc(Cl)ccc2O[C@@H]1c1ccccc1`, the inhibition was -0.34%. Work on `CC(=O)OC(C)C[N+](C)(C)C` (stereo unspecified) yielded an inhibition of 1.03%. With `COc1ccc2nc(-c3ccccn3)ccc2c1` the inhibition was -0.26%. `COc1ccc(NC(=O)CCC(=O)N2CCN(S(=O)(=O)c3ccc(C)cc3)CC2)c(OC)c1` was tested, and the inhibition was -2%. `O=C(Nc1sc2c(c1C(=O)O)CCC2)c1ccccc1F` was tested, and the inhibition was 0.36%. `NC1=CC(=O)C(=O)c2cccnc21` gave an inhibition of -3.86%. `CCCOC(=O)Cc1c(O)c2ccccc2[nH]c1=O` gave an inhibition of -0.26%. In the case of `CC1(C)C2CCC1(C)C(OC(=O)CCn1ccnc1)C2` (stereo unspecified), the inhibition is reported as 0.23%. In the case of `O=C(CSC(=S)N1CCCCC1)c1c(F)cccc1F`, the inhibition is reported as 8.18% (active). With `Cc1ccc(S(=O)(=O)N2C[C@H]3n4c(=O)ccc(=O)n4C[C@H](OC(=O)NC4CCCC4)[C@@]3(O)C2)cc1` the inhibition was 0.12%. For `Cc1cccc(Nc2nc(-c3ccccc3)cs2)n1`, the inhibition was 7.24% (active). In the case of `COc1ccc(-n2c(-c3ccc(Cl)cc3)n[nH]c2=S)c(OC)c1`, the inhibition is reported as 0.25%. Molecule `Cc1csc(SCC(=O)Nc2ccc(C)c(S(=O)(=O)N(C)C)c2)n1` has an inhibition of 0.09%. In the case of `Cc1cc2ccccc2n1CCNC(=O)COc1ccc2ccccc2c1`, the inhibition is reported as -0.5%. In the case of `C[C@@H]1CN([C@@H](C)CO)C(=O)c2cc(Br)cnc2O[C@H]1CN(C)Cc1ccc(-c2ccccc2)cc1`, the inhibition is reported as 0%. `CCCCCCN1C[C@H](O)[C@@H](n2cc(C3CC3)nn2)C[C@@H]1c1ccc(Cl)cc1` gave an inhibition of -0.34%. For `CC(=O)c1ccc(S(=O)(=O)NCc2nnnn2-c2ccccc2)cc1`, the inhibition was 0.03%. With `CC1=C(C)CC(C(=O)NC(C)CCc2ccccc2)C(C(=O)O)C1` (stereo unspecified) the inhibition was 4.67% (active). `N#CCCN1CCN(S(=O)(=O)c2ccc(S(=O)(=O)NC3CC3)cc2)CC1` showed an inhibition of -1.02%. In the case of `O=S(=O)(c1ccc(NC(=S)NN=C(C2CC2)C2CC2)cc1)N1CCOCC1`, the inhibition is reported as -0.03%. Molecule `CC(OC(=O)c1cccc(S(=O)(=O)N2CCOCC2)c1)C(=O)NCC1CCCCC1` (stereo unspecified) has an inhibition of 0.27%. With `COc1ccccc1NC(=S)N1CCN(c2ccc(F)cc2)CC1` the inhibition was 0.5%. `N#CC1=C(N)Oc2cc(N)ccc2C1c1ccccc1` (stereo unspecified) showed an inhibition of 0.38%. `COc1ccccc1N1CCN(C(=O)c2cc3c(-c4ccc(Cl)cc4)nn(C)c3s2)CC1` showed an inhibition of 2.84%. In the case of `Cc1cc(C)c2cc(C#N)c(N3CCNCC3)nc2c1`, the inhibition is reported as 0.35%. `CN(C)c1ccc(-c2nnc(-c3cccnc3)o2)cc1` showed an inhibition of 2.53%. `CCCCOC(=O)Nc1nnc(CC(=O)NCc2ccccc2)s1` was tested, and the inhibition was -0.2%. `O=C(Nc1ccc(Cl)cn1)c1ccccc1-c1ccccc1` showed an inhibition of 1.12%. In the case of `COc1ccc(NC(=O)C2COc3ccccc3O2)cc1` (stereo unspecified), the inhibition is reported as 5.29% (active). `C[C@H](CO)N1C[C@H](C)[C@@H](CN(C)Cc2ccc3c(c2)OCO3)OCc2cnnn2CCCC1=O` showed an inhibition of 0.31%. `O=C(CCC(=O)c1cccs1)Nc1nc2ccccc2s1` showed an inhibition of 0.63%. With `Cc1ccc(C(=O)OCC(=O)NC2CCCCCCC2)cc1C` the inhibition was 1.83%. In the case of `CC1CCCC(C)N1C(=O)COC(=O)c1ccccc1C(=O)c1ccccc1` (stereo unspecified), the inhibition is reported as 1.22%. Work on `CCn1c(CNS(=O)(=O)c2ccc(Cl)cc2)n[nH]c1=S` yielded an inhibition of 0.01%. `CC1(C)CC(=O)C=C(c2ccccc2CO)C1=O` gave an inhibition of 0.81%. In the case of `C[C@H]1CN([C@@H](C)CO)C(=O)c2cc(-c3cccc(F)c3)cnc2O[C@@H]1CN(C)S(C)(=O)=O`, the inhibition is reported as 3.06%. Work on `COC(=O)c1sccc1NC(=O)c1ccc(Cl)cc1` yielded an inhibition of 0.77%. Work on `O=C(OCC(=O)N1CCCCCC1)c1cccc(Cl)c1Cl` yielded an inhibition of 3.82%. With `Cc1cc2ccccc2n1CCC(=O)O` the inhibition was 6.77% (active). `O=C(Nc1ncccc1O)c1ccc(C(=O)c2ccccc2)cc1` was tested, and the inhibition was 10.6% (active). In the case of `Cc1ccccc1Nc1nc(N)nc(CSc2ccccc2)n1`, the inhibition is reported as 3.71%. With `COc1ccc(CN2C[C@H]3CON(C)[C@H]3C[C@H]2c2ccc(-c3cccc(F)c3)cc2)cc1` the inhibition was 1.13%. With `Cc1nc(-c2ccccc2)sc1C(=O)/C=C/c1ccccc1` the inhibition was 5.32% (active). In the case of `Fc1ccccc1/C=N/Nc1cc(N2CCCCC2)ncn1`, the inhibition is reported as 9.97% (active). For `C[C@@H]1CN([C@H](C)CO)C(=O)CCCn2cc(nn2)CO[C@H]1CN(C)S(C)(=O)=O`, the inhibition was 0.1%. With `c1ccc(-c2c[nH]c(-c3ccccc3)c2)cc1` the inhibition was 4.28% (active). Work on `CCC(Oc1ccccc1)C(=O)OCC(=O)Nc1c(C)nn(-c2ccccc2)c1C` (stereo unspecified) yielded an inhibition of 0.21%. With `O=C(NC1CCCC1)c1cc(-c2ccccc2)on1` the inhibition was 5.49% (active). With `COc1ccc(-c2nnc(SC(=O)N3c4ccccc4Sc4ccccc43)o2)cc1` the inhibition was -1.53%. Molecule `Cc1ccc([C@H]2N[C@]3(CCCN(CC4CCCCC4)C3=O)[C@H]3C(=O)N(Cc4ccccc4)C(=O)[C@@H]23)cc1` has an inhibition of -0.61%. For `O=C(N/N=C/c1ccc([N+](=O)[O-])cc1)c1c[nH]c2ccccc12`, the inhibition was 5.39% (active). In the case of `N#CCCC(C#N)(c1cccnc1)N1CCOCC1` (stereo unspecified), the inhibition is reported as -0.32%. With `COc1ccc(-c2nnc(-c3ccc4ccccc4c3)o2)cc1` the inhibition was 0.71%. For `CC12C(=O)N(n3cnnc3)C(=O)C1C1C=CC2C1` (stereo unspecified), the inhibition was 5.77% (active). Work on `CC(C)(C)NC(=O)c1cc(NC(=O)c2ccco2)cc(NC(=O)c2ccco2)c1` yielded an inhibition of -1.82%. Work on `Cc1ccc(NC(=O)Cn2sc3ccccc3c2=O)cc1` yielded an inhibition of 2.09%. With `CCN(CC)C(=O)CSc1ncnc2c1cnn2-c1ccccc1` the inhibition was 0.89%. With `COc1cc2nnn(-c3ccncc3)c2cc1OC` the inhibition was 1.02%. Molecule `O=c1[nH]c2ccccc2n1C1CCN(CCOc2ccccc2)CC1` has an inhibition of -1.06%. Work on `O=C(NN=Cc1ccc2c(c1)CCC2)c1ccccc1O` yielded an inhibition of 2.24%. For `CCCCCCC(=O)Nc1nc(C)c(-c2csc(Nc3cccc(OC)c3)n2)s1`, the inhibition was 1.39%. `O=C(c1ccncc1)N1CCN(S(=O)(=O)c2cccc([N+](=O)[O-])c2)CC1` showed an inhibition of 0.88%. In the case of `CN1CCN(C(=O)CCc2nc(-c3ccc(Cl)cc3)no2)CC1`, the inhibition is reported as 5.55% (active). `Cn1c(COc2ccc(Cl)cc2)nc2ccccc2c1=O` showed an inhibition of 0.73%. With `O=C(Nc1ccc(S(=O)(=O)N2CCCCC2)cc1)C1CC(=O)N(c2ccc(F)cc2)C1` (stereo unspecified) the inhibition was -1.03%. With `O=C(Nc1ccc2nccnc2c1)c1ccco1` the inhibition was 5.48% (active). `O=C1[C@H]2[C@@H](c3ccc(C(F)(F)F)cc3)N[C@]3(CCCN(Cc4ccc(Cl)cc4)C3=O)[C@H]2C(=O)N1Cc1ccccc1` was tested, and the inhibition was -0.84%. In the case of `CCc1cccc(CC)c1N1C(=O)CC(Sc2ccccc2N)C1=O` (stereo unspecified), the inhibition is reported as 2.47%. In the case of `CC(C#N)(NC(=O)CN1CCN(S(=O)(=O)c2cc(C(F)(F)F)ccc2Cl)CC1)C1CC1` (stereo unspecified), the inhibition is reported as 4.49% (active). `Cc1cc(C)c(C#N)c(SCc2ccc3c(c2)OCO3)n1` was tested, and the inhibition was -0.08%. `COC(=O)c1sccc1NC(=O)c1csc2c1CCCC2` was tested, and the inhibition was 4.39% (active). Work on `C[C@@H]1CCCCO[C@H](CN(C)Cc2ccccc2)[C@@H](C)CN([C@H](C)CO)C(=O)c2cc(NS(=O)(=O)c3ccc(Cl)cc3)ccc2O1` yielded an inhibition of -0.88%. In the case of `COc1cc(C)c(CN2CCN(C(=O)CCC(=O)c3ccc(C)s3)CC2)cc1OC`, the inhibition is reported as 0.95%. For `COc1ccc2c(c1)CCCO[C@]21O[C@H](CCO)C[C@H](O)[C@H]1O`, the inhibition was 0.36%. For `Cc1ccnc(SC2CC(=O)N(c3ccccc3)C2=O)n1` (stereo unspecified), the inhibition was 2.33%. `O=Cc1cn(CCOc2ccc(F)cc2)c2ccccc12` was tested, and the inhibition was -0.3%. In the case of `Cc1ccc(S(=O)(=O)N2C[C@]3(O)C[C@@H]4C(=O)N(c5ccccc5)C(=O)[C@@H]4C[C@]3(OC(=O)NC3CC3)C2)cc1`, the inhibition is reported as -1.25%. Work on `c1cnn(-c2cc(N3CCOCC3)ncn2)c1` yielded an inhibition of 0.28%. `O=C(CSc1ncn[nH]1)Nc1nc2c(F)c(F)c(F)cc2s1` showed an inhibition of 0.83%. Work on `CCN(CC)S(=O)(=O)N1CCC(C(=O)NC(C)CCc2ccccc2)CC1` (stereo unspecified) yielded an inhibition of 0.09%. With `CN(C)C(CNC(=O)c1cccc(S(=O)(=O)N2CCc3ccccc3C2)c1)c1ccccc1` (stereo unspecified) the inhibition was -0.17%. With `COc1cccc(OC)c1C(=O)Nc1ccc2c(c1)n(C)c(=O)n2C` the inhibition was 1.46%.
